Pf growth 48h: Primary qHTS for delayed death inhibitors of the malarial parasite plastid, 48 hour incubation. actives 5.9% (n = 310,000). Potency, µM (top dose mostly 28.7 µM), inactives show at the top dose activity change, negative = inhibition, hits mostly inhibitors. P. falciparum luciferase growth in erythrocytes, 48 h; note: % is set by controls: 0 for no effect and ±100 for the full control effect
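A one-generation exposure of luciferase-tagged malaria parasites in RPMI 1640/Albumax erythrocyte culture, 37 C and 5% CO2. Inhibition is inferred from decreased luminescence after adding detection reagent.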
AMA1 RON2 block: qHTS for Inhibitors of AMA1-RON; Towards Development of Antimalarial Drug Lead: Primary Screen | Potency, µM (top dose mostly 58.2 µM), for inactives: top-dose activity change, negative = inhibition, hits mostly inhibitors | actives 0.2% (n = 360,000) | AID 720542, 2013 | Plasmodium falciparum AMA1 (3D7) - RON2 peptide interaction | AlphaScreen AMA1-biotinylated RON2 peptide binding;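 note: 0% = vehicle wells and -100% = peptide control; nearly all actives have a fitted effect of over 45% in size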
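AMA1 (3D7) with his tag at 25 nM final met compounds first, then biotinylated RON2 peptide at 25 nM; detection used donor plus acceptor beads, 10 µg/mL apiece, read by AlphaScreen after 30 min at room temperature.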
SARS PLpro yeast: qHTS of Yeast-based Assay for SARS-CoV PLP; S. cerevisiae expressing SARS-CoV PLpro, growth rescue; actives 0.19% (n = 330,000); Potency, µM (highest dose often 32.9 µM), for inactives: at the top dose activity, positive = growth rescue, most hits filed as activators; calls by dose curve; note: 0% is about no effect; nearly all actives have a fitted effect of over 55% in size
Pf growth 96h: Primary qHTS for delayed death inhibitors of the malarial parasite plastid, 96 hour incubation; P. falciparum luciferase reporter growth, 96 h; Potency, µM (doses to about 28.7 µM), without a hit: top-dose activity change, negative = inhibition, actives largely listed as inhibitors; actives 6.9% (n = 320,000); AID 504834, 2011; note: % is set by controls: 0 for no effect and ±100 for the full control effect
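Cell-based qHTS: luciferase-tagged P. falciparum in erythrocytes (2% hematocrit, 0.05% parasitemia final) incubated with compounds for 96 hours, 37 C, 5% CO2; luciferase detection reagent then added and luminescence measured.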
* hit, by the source's call; u = inconclusive; x = no result shown; [ ] = remark or other dose. Hits are enriched below; roughly 9.4% of the tested compounds scored in any of these assays. Unless noted, calls come from the whole dose curve; as a rule, active = well fitted curve in the direction sought with a large enough effect; inconclusive = small, poorly fitted or top-dose-only effect, or another doubt; inactive = no such curve, though single readings can be large; an effect the other way counts as inactive or inconclusive. Potency is the fitted concentration of half-maximal effect.

SMILES | Pf growth 48h | AMA1 RON2 block | SARS PLpro yeast | Pf growth 96h
Cc1nccn1-c1c2c(c(C#N)c3nc4ccccc4n13)CCC2 | -17.4% | -1.3% | -1.4% | 18.6%
COc1ccc(C2=C(N)c3ccccc3C2=O)cc1 | -4.8% | -13.3% | -14.1% | 10.4µM*
CC1=NN(C(C#N)c2ccc(F)cc2)C(c2ccccc2)C1 (stereo not drawn) | -27.0% | 0.6% | -1.0% | 14.7µM*
Cc1cccc(NC(=O)c2nc[nH]c2C(=O)N[C@@H](CCCCNC(=O)OC(C)(C)C)C(=O)OC(C)(C)C)c1 | 4.65µM* | 110.4% | -0.7% | 6.57µM*
Cc1ccsc1/C=N/NC(=O)CNC(=O)c1ccco1 | 6.8% | 2.3% | 2.0% | -14.0%
Cc1nnc(SC(C)C(=O)Nc2ncc(Cl)cc2Cl)n1Cc1ccccc1 (stereo not drawn) | u | u | 1.6% | 2.08µM*
O=[N+]([O-])c1ccc(NC(=S)NCc2ccc(F)cc2)cc1 | u | 14.0% | -23.1% | 4.15µM*
Nc1c(C(=O)Nc2ccccc2)sc2nc(N3CCOCC3)c3c(c12)CCCC3 | x | 20.0% | x | x
O=C1ON=C(c2ccccc2)/C1=C/c1ccc(-c2ccccc2[N+](=O)[O-])o1 | u | u | -58.4% | 8.28µM*
Cc1cccc(N/C(N)=N/c2nc(CSc3ccc(Cl)cc3)cc(=O)[nH]2)c1 | -19.4% | 71.5% | 0.1% | u
Cc1cc(OCCOCCN2CCCC2)ccc1C(C)C | u | -7.3% | -4.7% | 10.4µM*
Cc1ccc(N(CC(=O)N2CCc3ccccc32)C2=NC(=O)CS2)cc1 | x | 3.4% | -1.2% | 9.28µM*
O=C(Nc1nc(-c2ccccn2)cs1)c1ccc(-c2ccccc2F)o1 | u | 44.6% | -21.7% | u
Cc1ccc(N(C)S(=O)(=O)c2cccc(C(=O)Nc3nnc(C4CC4)s3)c2)cc1 | 23.7% | 13.4% | 0.0% | -16.0%
CCOc1ccc(N2C(=O)CC(Sc3nnnn3-c3ccccc3)C2=O)cc1 (stereo not drawn) | -1.7% | -3.7% | -4.3% | -0.5%
CN(C)C(=O)Cn1cnc2c(cnn2-c2ccccc2Cl)c1=O | u | 5.8% | 3.4% | -12.1%
O=[N+]([O-])c1ccccc1-c1ccc(C(=S)N2CCN(c3ccccc3)CC2)o1 | 12.1% | u | 0.2% | 33.8%
CCc1ccc(NC(=O)CSc2nc3ccccc3c(=O)n2CCCC(=O)NCCCN2CCOCC2)cc1 | 7.38µM* | -11.7% | -0.2% | u
CCOC(=O)C1CCCN(S(=O)(=O)c2ccc3c4c(cccc24)C(=O)N3CC)C1 (stereo not drawn) | 10.4µM* | 34.4% | -3.6% | u
CC1Cc2cc(S(=O)(=O)N3CCN(C)CC3)ccc2N1C(=O)C1CC1 (stereo not drawn) | u | 0.0% | -0.4% | 5.86µM*
CCC(C(=O)NCCc1ccco1)n1nc(C)c2c(C)n(-c3ccccc3)nc2c1=O (stereo not drawn) | -4.6% | -7.2% | u | 13.9%
O=C(CP(=O)(O)CC(=O)c1ccccc1)c1ccccc1 | 11.4% | -0.8% | -0.8% | -1.8%
Cc1ccccc1OCC(=O)N1N=C(C(F)(F)F)CC1(O)C(C)(C)C (stereo not drawn) | 10.4µM* | -0.9% | -10.8% | u
O=[N+]([O-])c1ccc(C=NN2CCCCCC2)cc1 | x | 25.1µM* | x | x
Nc1ccn(Cc2cccc(F)c2)n1 | 12.1% | -0.9% | -1.4% | u
Cc1cccc(N2CCN(S(=O)(=O)c3ccc4c(c3)CC(=O)N4C)CC2)c1C | 9.28µM* | -14.0% | -4.5% | u
COc1ccc(OC)c(S(=O)(=O)N2CCC(C(=O)N3CCN(Cc4ccccc4)CC3)CC2)c1 | -5.3% | 6.1% | -8.1% | x
Cc1onc(-c2ccccc2Cl)c1C(=O)N1CCN(C=O)CC1 | 8.6% | 7.2% | 1.7% | 5.0%
O=C(c1ccc2c(=O)n3c(nc2c1)CCCCC3)N1CCN(c2ccccc2)CC1 | -9.2% | -16.7% | 0.8% | -1.9%
N/C(=N\O)c1ccncc1 | 6.3% | -0.9% | 0.2% | 14.1%
